Source: PubChem (Broad Institute)
IDE exosite inh: insulin-degrading enzyme (human) exo-site inhibition; P14735; purified IDE, FL-6b probe fluorescence polarization; hits give low values; z-score at 20 µM; 17,000 tested, 6.3% active;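 active means z-score of -3 or lower, meaning strong loss of probe binding signal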;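 further: His-tagged human IDE residues 42-1019 made in E. coli with 30 nM FL-6b probe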
* hit, by the source's call; ! = repeats disagree. The entries come from a sample that favours hits as a whole.

SMILES	IDE exosite inh
COc1ccccc1CN1C[C@@H]2N[C@H](C1)C2c1ccc(-c2ccc(C#N)cc2)cc1 (stereo partly drawn)	-1.18
CN(C)CC#Cc1ccc([C@H]2[C@@H](CO)N3CCCCN(C(=O)Nc4ccc(F)cc4)C[C@@H]23)cc1	1.04
O=C(c1ccc2c(c1)OCO2)N1CC(=O)N2[C@H](C1)[C@@H](c1ccc(C#CC3CCCC3)cc1)[C@@H]2CO	1.47
Cc1ccc(-c2ccc([C@@H]3[C@H](CO)N4C(=O)CN(C(=O)NC(C)C)C[C@@H]34)cc2)cc1	-1.41
Cc1cccc(-c2ccc([C@@H]3[C@@H](CO)N4CCCCN(C(=O)c5ccncc5)C[C@H]34)cc2)c1	-3.06*
COc1ccccc1-c1ccc([C@@H]2[C@H](CO)N3CCCCN(S(=O)(=O)c4cn(C)cn4)C[C@@H]23)cc1	-12.7*
COc1ccc(-c2ccc([C@@H]3[C@@H](CO)N(C(=O)c4cccnc4)[C@H]3C#N)cc2)cc1	4.47
CS(=O)(=O)N1CC(=O)N2[C@H](C1)[C@@H](c1ccc(C#CC3CCCC3)cc1)[C@@H]2CO	2.39
CCCNC(=O)N1CC(=O)N2[C@H](C1)[C@@H](c1ccc(C#Cc3cccc(OC)c3)cc1)[C@@H]2CO	0.168
CN(C)C(=O)c1cccc(-c2ccc([C@H]3[C@H](CO)N4C(=O)CN(C(=O)CC5CC5)C[C@@H]34)cc2)c1	2.15
Cc1cccc(-c2ccc([C@H]3[C@@H](CO)N4C(=O)CN(C(=O)c5cnccn5)C[C@@H]34)cc2)c1	-9.29*
C[C@H](CO)N1C[C@H](C)[C@@H](CN(C)Cc2ccc3c(c2)OCO3)OCCCC[C@H](C)Oc2ccc(NS(=O)(=O)c3cn(C)cn3)cc2C1=O	-0.0697
COc1ccc([C@H]2C/C=C\C[C@H](c3ccc(F)cc3)NC(=O)CCC(=O)N2)c(OC)c1	0.733
N#C[C@@H]1[C@H](c2ccc(-c3ccccc3)cc2)[C@H](CO)N1C(=O)Cc1ccccc1	2
O=C(C1CC1)N1CC(=O)N2[C@H](CO)[C@@H](c3ccc(C#Cc4cccc(F)c4)cc3)[C@@H]2C1	-5.67*
C/C=C/c1ccc([C@@H]2[C@@H](CO)N3C(=O)CN(S(=O)(=O)c4ccccc4)C[C@H]23)cc1	-0.128
O=C(C1CC1)N1CC(=O)N2[C@H](CO)[C@H](c3ccc(Br)cc3)[C@H]2C1	2.52
CN(C)CC(=O)N1[C@H](CO)[C@@H](c2ccc(C#CC3CC3)cc2)[C@@H]1C#N	2.49
COC(=O)C[C@@H]1CC[C@H]2[C@H](COc3ccc(NS(=O)(=O)c4ccc(C)cc4)cc3C(=O)N2C)O1	-0.947
Cc1cc(C(=O)Nc2ccc3c(c2)C(=O)N(C)[C@@H]2CC[C@@H](CC(=O)NCc4ccc(-c5ccccc5)cc4)O[C@H]2CO3)no1	-0.443
O=C(C1CC1)N1CC(=O)N2[C@H](CO)[C@@H](c3ccc(C#CCc4ccccc4)cc3)[C@H]2C1	0.018
COCCN(C[C@@H]1N[C@@H](CO)[C@@H]1c1ccc(-c2cccnc2)cc1)C(C)=O	1.76
COc1ccccc1-c1ccccc1[C@H]1[C@@H](CO)N(C(=O)C2CC2)[C@H]1C#N	2.14
COc1ccccc1-c1ccc([C@@H]2[C@H](CO)N3CCCCN(C(=O)c4cccnc4)C[C@@H]23)cc1	-4.09*
N#C[C@@H]1[C@@H](c2ccc(C#Cc3ccccc3F)cc2)[C@@H](CO)N1C(=O)C1CCC1	1.58
SMILES	IDE exosite inh
CCCNC(=O)[C@@H]1[C@@H](CO)[C@@H]2Cn3c(cccc3=O)[C@@H]2N1Cc1cccc(F)c1	0.226
OC[C@@H]1[C@H](c2ccc(C#Cc3ccccc3)cc2)[C@H]2CN(Cc3cncnc3)CCCCN12	-8.53*
O=C1CN(Cc2ccc(F)cc2)C[C@@H]2[C@@H](c3ccc(-c4cccnc4)cc3)[C@@H](CO)N12	-0.307
COc1ccc(S(=O)(=O)Nc2ccc3c(c2)[C@@H]2C[C@@H](CC(=O)N(C)C)O[C@@H](CO)[C@@H]2O3)cc1	0.844
O=C(C[C@@H]1CC[C@H]2NC[C@H](O)COC[C@@H]2O1)N1CCc2ccccc2C1	1.28
O=C(c1cnccn1)N1CC(=O)N2[C@H](CO)[C@@H](c3ccc(-c4cccc(F)c4)cc3)[C@@H]2C1	-3.68*
Cc1ccc(S(=O)(=O)NCC[C@@H]2CC[C@H](NC(=O)c3cccnc3)[C@@H](CO)O2)cc1	-0.759
CCCNC(=O)C[C@@H]1CC[C@H]2[C@H](COc3ccc(NC(=O)CC)cc3C(=O)N2C)O1	0.297
OC[C@H]1[C@@H](c2ccc(C#Cc3ccccc3)cc2)[C@@H]2CN(CC3CCOCC3)CCCCN12	-5.38*
CCCNC(=O)N1CC(=O)N2[C@H](CO)[C@H](c3ccc(-c4ccccc4)cc3)[C@@H]2C1	-2.22
COCC(=O)NC[C@H]1N[C@H](CO)[C@@H]1c1ccc(C#CC2CCCCC2)cc1	1.41
O=C(c1ccccn1)N1C[C@H]2[C@@H](c3ccccc31)[C@H](CO)N2C(=O)C1CCCCC1	0.62
CCS(=O)(=O)N1CCCCN2[C@@H](CO)[C@@H](c3ccc(-c4ccccc4C)cc3)[C@@H]2C1	-14.5*
CCCC(=O)N1CC2(CCN(S(C)(=O)=O)CC2)c2c([nH]c3cc(OC)ccc23)[C@@H]1CO	-0.334
CS(=O)(=O)N1CC(=O)N2[C@H](CO)[C@H](c3ccc(C#Cc4ccccc4)cc3)[C@@H]2C1	-5.45*
CCCC#Cc1ccc([C@H]2[C@H](CO)N3C(=O)CN(S(=O)(=O)Cc4ccccc4)C[C@@H]23)cc1	5.87
N#C[C@@H]1N[C@@H](CO)[C@H]1c1ccc(-c2ccccc2F)cc1	2.06
CC(C)NC(=O)N1CCCCN2[C@H](C1)[C@H](c1ccc(Br)cc1)[C@@H]2CO	1.61
O=C(Nc1ccccc1F)N1CCCCN2[C@H](CO)[C@@H](c3ccc(/C=C/c4ccccc4)cc3)[C@H]2C1	-1.74
O=C(CN1CCOCC1)N1CCCCN2[C@H](CO)[C@H](c3ccc(C#Cc4ccccc4)cc3)[C@H]2C1	-8.69*
O=C(c1ccc2c(c1)OCO2)N1C[C@H]2[C@@H](c3ccccc31)[C@H](CO)N2Cc1cccnc1	2.43
O=C(c1ccccc1)N1CC(=O)N2[C@H](CO)[C@@H](c3ccc(/C=C/c4ccccc4)cc3)[C@H]2C1	-0.528
O=C(c1cccnc1)N1CCCCN2[C@@H](CO)[C@@H](c3ccc(C#Cc4cccnc4)cc3)[C@@H]2C1	0.377
O=C(C1CCCCC1)N1CC(=O)N2[C@H](CO)[C@H](c3ccc(-c4cccnc4)cc3)[C@@H]2C1	0.245
C/C=C/c1ccc([C@H]2[C@@H](CO)N(Cc3ccccc3)[C@H]2CNC(=O)C2CC2)cc1	3
SMILES	IDE exosite inh
O=C(c1ccc2c(c1)OCO2)N1CCCCN2[C@H](CO)[C@@H](c3ccc(-c4ccccc4)cc3)[C@@H]2C1	0.426
CN(C)CC(=O)N[C@H]1CC[C@H](CCNC(=O)C2CCC2)O[C@@H]1CO	1.46
O=C(C1CCCCC1)N1CC(=O)N2[C@H](CO)[C@H](c3ccc(C#Cc4cccc(F)c4)cc3)[C@H]2C1	-2.87
Cc1ccccc1-c1ccc(C2[C@@H]3CN(C(=O)c4cnccn4)C[C@H]2N3)cc1 (stereo partly drawn)	-20*!
CCCC#Cc1ccc([C@H]2[C@@H](CO)N3C(=O)CN(C(=O)c4ccc(F)cc4)C[C@H]23)cc1	1.45
CC(C)NC(=O)N[C@@H]1CC[C@@H](CC(=O)NCCCN(C)C)O[C@H]1CO	0.0365
O=C(c1cccnc1)N1CC(=O)N2[C@H](C1)[C@@H](c1ccc(/C=C/c3ccccc3)cc1)[C@@H]2CO	-7.74*
CN1C(=O)c2cc(NC(=O)c3cccc(C(F)(F)F)c3)ccc2OC[C@H]2O[C@@H](CC(=O)NCCN3CCCC3)CC[C@H]21	0.268
